Hits are enriched below; roughly 7.9% of the tested compounds scored in any of these assays.
FMDV antiviral: foot and mouth disease virus antiviral activity; hit rate 1.2% among 410,000; Potency, µM (doses to about 57.9 µM), most hits filed as inhibitors; FMDV antiviral cell-based qHTS; calls by dose curve; tested in HEK293T cells; note: read-out not given here; nearly all actives have a fitted effect of over 45% in size
HCV inhibitor: blocks hepatitis C virus; Huh7.5.1 HCVcc-Cre infection, luciferase reporter, 44 h; Potency, µM (series often up to 41.8 µM), actives largely listed as inhibitors; hit rate 3.4% among 340,000; AID 651820; active = well fitted inhibition curve with a large enough effect; inconclusive = small, poorly fitted or top-dose-only effect, or another doubt; inactive = no such curve, though single readings can be large or run the other way
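Cells (1,000/well) were plated 4 h before compound, then infected with HCVcc-Cre virus (~0.5 moi). After 44 h further culture, infection was read as luciferase luminescence following a 15 min substrate incubation at room temperature.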
HCMV antiviral: human cytomegalovirus inhibition; HFF cells, HCMV-luciferase reporter, 72 h; stronger effect = lower value; activity change, negative = inhibition, % at 57.5 µM; hit rate 4.5% among 410,000; AID 1259415; in the data active = activity change below about -60%; inconclusive = no clear call, values can overlap the other calls; inactive = above about -39%
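Screen run at 2 compound doses on HFFs infected with reporter HCMV, MOI 1 PFU/cell. Luciferase activity from cell lysates at 72 h post infection gave inhibition relative to buffer-only and Salinomycin wells.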
Lassa entry inh: inhibitors of Lassa virus binding or cell entry. Lassa virus pseudotype entry inhibition, cell reporter. Potency, µM (top dose mostly 37.9 µM), hits mostly inhibitors. hit rate 1.2% among 300,000. AID 540256; calls by dose curve; tested in HEK293 cells; note: nearly all actives have a fitted effect of over 50% in size
Marburg entry inh: inhibitors of Marburg virus binding or cell entry | Marburg virus pseudotyped entry inhibition, cell reporter | Potency, µM (top dose mostly 37.8 µM), actives largely listed as inhibitors | hit rate 1.8% among 300,000 | AID 540276; calls by dose curve; tested in HEK293 cells
Hits are given with their value; . = inactive; ? = inconclusive; / = no result shown.

SMILES | FMDV antiviral | HCV inhibitor | HCMV antiviral | Lassa entry inh | Marburg entry inh
COc1ccc(OC)c(CCNC(=O)c2cccc(NC(=O)C3=C(C)OCCS3)c2)c1 | . | 11µM | . | / | /
OC1CCCC1NCc1ccnc2cc(Cl)ccc12 (configuration not stated) | . | . | . | . | ?
O[C@@H]1CN=C2Sc3ccccc3N2C1 | / | / | / | / | .
COc1cc(CCNC(=O)c2ccccc2NC(=O)C2=C(C)OCCS2)cc(OC)c1OC | ? | . | . | / | /
Cn1c(=O)c(=O)n(C)c2cc(S(=O)(=O)Nc3ccc4c(c3)OCCO4)ccc21 | 39.8µM | . | -76.2 | . | .
S=C(NCC1CCCO1)N1CCN(c2cccc(Cl)c2)CC1 (configuration not stated) | . | ? | . | / | /
O=C(NCC1Cc2cccc(-c3ncccn3)c2O1)C1CCCO1 (configuration not stated) | . | / | / | / | /
Cc1cccc(NC(=O)CCCn2c(C)c3cnn(-c4ccccc4)c(=O)c3c2C)c1C | . | / | . | . | .
COc1ccc(S(=O)(=O)N2CCOCC2)cc1NC(=O)c1ccccc1-c1ccc(C(F)(F)F)cc1 | . | . | ? | 6.31µM | ?
O=S(=O)(c1ccc2c(c1)OCCO2)N1CCC(c2nc3ccc(Cl)cc3[nH]2)CC1 | 14µM | ? | -96 | . | ?
Cc1cccc(N2CCN(C(=O)Cn3c(C)c4cnn(-c5ccccc5)c(=O)c4c3C)CC2)c1C | 28µM | / | -81 | ? | .
COc1ccc(N2CCN(CCCNC(=O)c3ccc4nc(Cc5ccccc5)oc4c3)CC2)cc1 | 25.1µM | / | -60.4 | ? | /
Cc1ccc(OCc2cc(C(=O)N(C)CCc3ccccn3)no2)cn1 | . | . | -62.9 | / | /
COc1ccc(NC(=O)c2cc(-c3ccco3)nc3ccccc23)cc1S(=O)(=O)N1CCOCC1 | . | 8.91µM | . | / | /
COc1cccc(C(=O)OCCN2CCCCC2)c1 | . | . | -100.3 | . | .
CCCNC[C@H](O)COc1ccccc1C(=O)CCc1ccccc1 | / | / | / | / | 7.08µM
O=C(Nc1ccc(C(=O)N2CCOCC2)cc1)C1CC1 | . | . | . | / | /
O=C(N/N=C/c1c(O)ccc2ccccc12)c1ccc[n+](CCO)c1 | . | . | . | . | .
Cc1ccc(-c2nc3ccccc3c(=O)n2-c2cccc(C)n2)cc1 | . | . | -85 | . | ?
Nc1nccnc1C(=O)OCC(=O)NCCc1ccc(Cl)cc1 | . | . | ? | / | /
COc1ccc(CNCCC(c2ccc(OC)cc2)c2ccccc2OC)cc1 (configuration not stated) | . | ? | ? | . | ?
O=[N+]([O-])c1ccc(N=Nc2ccc(O)c3ccccc23)cc1 | . | 10µM | / | . | ?
COc1ccc(C(=O)N2CCC3(CCCN(c4cccc(-c5ccccc5)c4)C3)CC2)cc1 | . | / | / | / | /
CCN1C(=NCc2ccc(OC)cc2)NC(c2ccccc2)C(C(=O)OC)=C1C (configuration not stated) | / | / | / | / | .
O=[N+]([O-])c1ccc(CSc2ccc(S(=O)(=O)N3CCCCC3)cn2)cc1 | ? | ? | . | / | /
SMILES | FMDV antiviral | HCV inhibitor | HCMV antiviral | Lassa entry inh | Marburg entry inh
CCN(CC)c1cc2c(cc1F)c(=O)c(S(=O)(=O)c1ccc(C)cc1)cn2Cc1ccc(F)cc1 | . | / | . | . | /
CCOC(=O)Cc1csc(SCC(=O)c2c(N)n(CC(C)C)c(=O)n(C)c2=O)n1 | 11.2µM | 7.94µM | . | ? | ?
COc1ccc(CNC(=O)C(CC(C)C)NS(=O)(=O)c2ccc3c(c2)CCN3C(C)=O)cc1 (configuration not stated) | . | / | . | . | .
Nc1nonc1C(=O)NCCNCc1ccccc1F | . | / | . | . | .
CCc1ccc(NCc2ccc(OC)c(Cn3ccnc3)c2)cc1 | ? | ? | -63.7 | / | /
O=C(N/N=C/c1cccnc1)c1cc(O)c(O)c(O)c1 | . | . | . | ? | 3.2µM
CCn1nc(C)c(/C=N/NC(=O)c2ccc3c(c2)c(C)c(C)n3Cc2ccccc2)c1C | ? | 10µM | . | . | .
COC(=O)N[C@@H](c1cccc(C)c1)[C@]1(C(C)=O)CCCC1=O | / | / | / | / | .
C=CCC(C=C)[N+]1(CC(=O)OC)CCCCC1 (configuration not stated) | . | . | . | . | .
CCCCNC(=O)CCCN1C(=O)CCn2nc(-c3cccn3C)cc21 | . | / | . | . | /
COc1ccccc1N(C)S(=O)(=O)c1ccc(C(=O)Nc2ccc(N3CCOCC3)cc2)cc1 | 40µM | 10µM | -62 | ? | ?
Cc1cccc(-n2c(N)cc(=O)nc2SCC(=O)Nc2ccc(F)cc2)c1C | . | / | . | . | .
Cn1c(/N=C/c2c(O)ccc3ccccc23)nc2ccccc21 | . | . | -85 | . | .
COc1cccc(/C=N/n2nnnc2N)c1OCc1ccccc1Cl | . | ? | . | . | .
COc1ccc(OCC(O)CN2CCC(CN3C(=O)c4cccc5cccc(c45)C3=O)CC2)cc1 (configuration not stated) | . | ? | . | ? | 4.5µM
O=C(O)c1cc(S(=O)(=O)N2CCCCC2)ccc1N1CCCCC1 | . | . | . | ? | .
OC(CNCCc1ccccc1)COc1ccc(OCC(O)CNCCc2ccccc2)cc1 (configuration not stated) | . | ? | -76.9 | ? | 3.16µM
COc1cccc(CN(C)C(=O)CNC(=O)c2ccc(-c3ccccc3)cc2)c1OC | ? | 3.16µM | -71.4 | ? | ?
O=S(=O)(Nc1ccc(N=Nc2ccc(O)c3ccccc23)cc1)c1ccccc1 | . | ? | . | ? | ?
Nc1ccc(-c2nc3ccc(N)cc3s2)cc1 | . | ? | . | ? | 11.2µM
Cc1ccc2nc(C3CCN(S(=O)(=O)c4ccc5ccccc5c4)CC3)[nH]c2c1 | / | ? | -80 | ? | ?
COc1ccccc1N(C)S(=O)(=O)c1ccc(C(=O)Nc2cccc(Br)c2)cc1 | ? | 13µM | . | ? | ?
O=C(Nc1ccc(C(=O)Nc2ccc(C(=O)Nc3ccc(S(=O)(=O)O)c4cc(S(=O)(=O)O)cc(S(=O)(=O)O)c34)cc2)cc1)Nc1ccc(C(=O)Nc2ccc(C(=O)Nc3ccc(S(=O)(=O)O)c4cc(S(=O)(=O)O)cc(S(=O)(=O)O)c34)cc2)cc1 | . | / | / | / | /
CNc1ccc2oc(C[C@H]3O[C@]4(CC[C@H]3C)O[C@H]([C@H](C)C(=O)c3ccc[nH]3)[C@H](C)C[C@H]4C)nc2c1C(=O)O | . | / | / | / | 0.708µM
CC1CCCCc2nc3c(c(=O)n21)CCCC3 (configuration not stated) | . | / | ? | / | /
SMILES | FMDV antiviral | HCV inhibitor | HCMV antiviral | Lassa entry inh | Marburg entry inh
CN(Cc1ccc(OC(F)F)cc1)C(=O)c1ccccc1Sc1ccccc1C#N | . | ? | -69 | ? | ?
Cc1ccc(Cl)cc1NC(=O)c1sc2nc(-c3ccccc3)cn2c1C | . | / | -63.2 | . | /
Cc1cc(C)c2c(n1)sc1c(=O)n(-c3cc(Cl)ccc3C)nnc12 | . | / | -60.4 | . | .
CCOc1ccc(S(=O)(=O)N2CCN(CC)CC2)cc1NC(=O)c1ccccc1F | . | . | -83.8 | . | .
Cc1nc2ccc(NC(=O)c3cccc(S(=O)(=O)N(C)c4ccccc4)c3)cc2s1 | 25µM | 10µM | / | ? | 18µM
Clc1ccc2c(N/N=C/c3ccc(Br)cc3)ccnc2c1 | . | 11.2µM | -73.1 | ? | 3.26µM
CNCc1c(OCc2ccccc2)ccc2ccccc12 | . | ? | . | ? | ?
CC(=O)N1c2c(cc(Br)cc2S(=O)(=O)NCc2ccc(C)cc2)CC1C (configuration not stated) | . | . | -66 | / | .
